According to PubChem BioAssay AID1645857 (Buhrlage Lab, Dana-Farber Cancer Institute and Novartis …, 2021):
The whole screen tested about 47,000 compounds, of which about 1,400 (3%) were called active. Cut-off read from the data, not from the text of the source: active = inhibition above about 30%; inactive = the rest. The full list was thinned out, with actives kept by preference.

These compounds were tested against Ubiquitin carboxyl-terminal hydrolase 28 (Homo sapiens) (UniProt Q96RU2) (assay: inhibitors of human USP28 deubiquitinase (AID 1645857)). Details: purified USP28, Ub-rhodamine cleavage fluorescence, 30 min; at 25 µM; stronger effect = higher value.
Chain of Ubiquitin carboxyl-terminal hydrolase 28 (Homo sapiens) (Q96RU2 whole entry, looked up): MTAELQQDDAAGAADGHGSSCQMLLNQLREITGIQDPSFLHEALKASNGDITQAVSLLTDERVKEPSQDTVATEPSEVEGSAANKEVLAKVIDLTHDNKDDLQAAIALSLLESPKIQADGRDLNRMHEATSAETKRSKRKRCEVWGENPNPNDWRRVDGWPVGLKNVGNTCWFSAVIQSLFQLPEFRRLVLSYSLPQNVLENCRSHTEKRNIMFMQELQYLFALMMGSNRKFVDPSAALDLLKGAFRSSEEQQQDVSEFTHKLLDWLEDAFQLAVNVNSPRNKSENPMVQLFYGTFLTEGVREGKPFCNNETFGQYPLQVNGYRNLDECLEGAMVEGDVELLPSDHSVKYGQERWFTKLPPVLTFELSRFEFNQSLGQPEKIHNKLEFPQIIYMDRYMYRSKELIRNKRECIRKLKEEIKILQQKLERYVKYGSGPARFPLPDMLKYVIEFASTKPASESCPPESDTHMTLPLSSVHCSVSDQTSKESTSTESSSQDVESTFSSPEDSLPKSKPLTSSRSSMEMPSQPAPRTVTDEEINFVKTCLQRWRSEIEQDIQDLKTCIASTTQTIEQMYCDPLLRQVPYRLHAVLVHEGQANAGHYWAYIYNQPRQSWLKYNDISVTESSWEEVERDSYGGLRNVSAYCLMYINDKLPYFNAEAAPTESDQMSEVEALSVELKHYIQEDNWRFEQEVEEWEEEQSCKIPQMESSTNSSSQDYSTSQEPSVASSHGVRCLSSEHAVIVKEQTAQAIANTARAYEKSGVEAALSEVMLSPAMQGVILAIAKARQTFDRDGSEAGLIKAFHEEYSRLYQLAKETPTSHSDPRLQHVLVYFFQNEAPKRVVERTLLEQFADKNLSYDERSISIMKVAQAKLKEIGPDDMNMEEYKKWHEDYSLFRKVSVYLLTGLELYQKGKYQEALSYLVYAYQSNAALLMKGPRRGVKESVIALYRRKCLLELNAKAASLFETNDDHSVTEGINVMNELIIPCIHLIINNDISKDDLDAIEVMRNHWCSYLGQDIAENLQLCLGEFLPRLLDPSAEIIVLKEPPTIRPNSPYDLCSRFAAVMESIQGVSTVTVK
With O=C(Nc1ccc2c(c1)OCO2)N1CCCCCC1 the inhibition was -1.57% (inactive). With C=C(CCC(C(=O)O)[C@H]1[C@H](O)C[C@@]2(C)C3=C(CC[C@]12C)[C@@]1(C)CC[C@H](OC(C)=O)C(C)(C)[C@@H]1CC3)C(C)C (some centres not stated) the inhibition was 3.27% (inactive). COc1ccc(NC(=O)CCC(=O)c2ccc3c(c2)OCCO3)cc1S(=O)(=O)Nc1ccc(Cl)cc1 was tested, and the inhibition was 16.3% (inactive). For CN1CCc2onc(-c3cccc(CN)c3)c2C1=O, the inhibition was 11.5% (inactive). For O=C(COc1ccc2ccccc2c1)NCc1nnnn1-c1ccc(Cl)cc1, the inhibition was 30.4% (active). In the case of COc1ccc(NC(=O)CCN2C(=O)c3cccnc3Sc3ccccc32)cc1, the inhibition is reported as 9.9% (inactive). In the case of O=C1NC2(CCCc3ccccc32)C(=O)N1Cc1csc(-c2ccc(Cl)cc2)n1 (configuration not stated), the inhibition is reported as 2.68% (inactive). With CC1CCc2c(sc3nc(CC#N)[nH]c(=O)c23)C1 (configuration not stated) the inhibition was -258% (inactive). With COc1cc(-c2nc3sc4c(c3c(=O)[nH]2)CCC(C)C4)ccc1OCc1ccc(C)cc1 (configuration not stated) the inhibition was 13.3% (inactive). Cc1ccc(NS(=O)(=O)c2cc3n(c2)CCN(C)C3=O)cc1 was tested, and the inhibition was -5.99% (inactive). In the case of COc1ccc(CCNC(=O)CCCn2c(=O)c3ccccc3n(CC(=O)OCc3ccccc3)c2=O)cc1OC, the inhibition is reported as 26.2% (inactive). In the case of COc1cccc(-c2noc(CN3CCCC3c3cc(OC)ccc3OC)n2)c1 (configuration not stated), the inhibition is reported as -19.5% (inactive). In the case of COc1cccc(C(=O)N2CCCC2c2nc(-c3ccccc3)no2)c1 (configuration not stated), the inhibition is reported as 1.43% (inactive). In the case of CCN1C[C@H]2C3(CCN(S(=O)(=O)c4ccccc4)CC3)CC[C@@]2(C(=O)NC)C1, the inhibition is reported as 0.022% (inactive). With CC(=O)C(CC(=O)N1CCCC1)C(=O)Nc1ccc(Cl)cc1 (configuration not stated) the inhibition was 8.14% (inactive). In the case of Cc1cccc(CNC(=O)C2CCN(c3cnc4nccnc4c3)CC2)c1, the inhibition is reported as -81.1% (inactive). In the case of O=CNC1CC2(CCCCC2)Oc2ccccc21 (configuration not stated), the inhibition is reported as -1.81% (inactive). In the case of C#CCOc1ccc(CN2CCc3nc(-c4cccnc4)[nH]c(=O)c3C2)cc1OC, the inhibition is reported as -1.43% (inactive). In the case of CN(C)c1cccc(NC(=O)N2CC[C@@H]3[C@H]2C(=O)N(C)[C@@H](Cc2ccccc2)C(=O)N3C)c1, the inhibition is reported as -0.0135% (inactive). In the case of CCC(Oc1ccccc1)C(=O)NCc1ccc2c(c1)OCO2 (configuration not stated), the inhibition is reported as 6.67% (inactive). With Cc1ccc(C)c(NC(=O)c2cn(C)cc3c(=O)n(-c4ccccc4)nc2-3)c1 the inhibition was 2.87% (inactive). N#Cc1ccccc1Cn1c(=O)n(CCCC(=O)NCc2ccc(F)cc2)c(=O)c2ccccc21 was tested, and the inhibition was 8.1% (inactive). With COc1ccc(NC(=O)C2=C(C)Nc3ncnn3C2c2cccc(OCc3ccc(F)cc3)c2)c(OC)c1 (configuration not stated) the inhibition was 46.2% (active). With O=C(Cc1nnc2c(-c3nc(C4CC4)no3)cccn12)Nc1ccccc1 the inhibition was 11% (inactive). COCCCNC(=O)c1cc2c(=O)n3ccccc3nc2n1Cc1ccccc1 was tested, and the inhibition was 9.14% (inactive). For Cc1nn(-c2ccccc2)c(C)c1S(=O)(=O)N1CCN(c2ccccn2)CC1, the inhibition was -7.5% (inactive). For Cc1ccc(Cn2c(C(=O)O)c(CNC(C)CCc3ccccc3)c3ccccc32)cc1 (configuration not stated), the inhibition was 32.3% (active). In the case of COc1cccc(C2c3[nH]c4ccccc4c3C[C@@H]3C(=O)N(CCCn4ccnc4)CC(=O)N23)c1 (some centres not stated), the inhibition is reported as -0.857% (inactive). For O=C(Cc1cccc2ccccc12)Nc1nc2ccc(F)cc2s1, the inhibition was 55.7% (active). For Cc1ccccc1NC(=O)Cc1csc2nc(-c3ccc(F)cc3)cn12, the inhibition was 37.7% (active). In the case of CCN(C(=O)CSc1nnc(-c2ccoc2C)o1)c1ccccc1, the inhibition is reported as 6.53% (inactive). With CC(C)c1ccc(OCC(=O)NCc2nnnn2-c2ccc(Cl)cc2)cc1 the inhibition was 20.1% (inactive). For Clc1ccc(C2NC3=NCN(Cc4ccco4)CN3c3nc4ccccc4n32)cc1 (configuration not stated), the inhibition was 32.7% (active). With CC(C)(C)c1ccc(/C=C/C(=O)NCCCn2ccnc2)cc1 the inhibition was -4.88% (inactive). Cc1ccc(-c2cc3n(n2)CCCN(C(=O)c2ccccn2)C3)cc1 was tested, and the inhibition was 0.0245% (inactive). For Cc1cc(C(F)(F)F)n2nc(C3CCN(C(=O)c4cc5ccccc5s4)C3)cc2n1 (configuration not stated), the inhibition was 17.6% (inactive). With O=C(CCc1csc(NC(=O)c2ccc(=O)[nH]c2)n1)NCCc1c[nH]c2ccccc12 the inhibition was -13.5% (inactive). In the case of COc1ccc(CNC(=O)[C@H](CCSC)NC(=O)[C@@H]2Cc3c([nH]c4ccccc34)C3c4ccccc4C(=O)N32)cc1 (some centres not stated), the inhibition is reported as -15% (inactive). CCCCCCSc1ncnc2c1sc1nc(-c3ccccc3)c3c(c12)CC(C)(C)OC3 was tested, and the inhibition was -0.572% (inactive). For Cc1cccc(-c2nnc(-c3cccc(S(=O)(=O)N4CCCC4)c3)o2)c1, the inhibition was 4.29% (inactive). In the case of Cc1nc2ccccc2n1CCNC(=O)c1ccccc1Cl, the inhibition is reported as -3.71% (inactive). Cn1c(SCc2ccc(Cl)cc2)nnc1-c1ccc2c(c1)OCCO2 was tested, and the inhibition was 41% (active). Brc1ccc2[nH]c3c(NCCCN4CCOCC4)ncnc3c2c1 was tested, and the inhibition was -18.8% (inactive). For Cc1c(C(=O)NC2CCCCC2)oc2ccccc12, the inhibition was 3.81% (inactive). With Cc1cc(-c2nnc(SCC(=O)Nc3ccc(Br)c(C)c3)n2N)n[nH]1 the inhibition was 38.4% (active). Cn1ccc(C(=O)NCc2cnc(C3CCCCO3)nc2)n1 (configuration not stated) was tested, and the inhibition was 6.1% (inactive). With Cn1ccc(NC(=O)CN2[C@H](Cc3ccccc3)C[C@]3(C)NC(=O)CCC[C@H]23)n1 the inhibition was -3.27% (inactive). For COc1ccccc1-c1ccc2nnc(SCC(=O)Nc3ccc4c(c3)OCCO4)n2n1, the inhibition was 3.38% (inactive). For COc1ccccc1Nc1ncnc2oc(C)c(C)c12, the inhibition was -18.5% (inactive). With O=c1c2[nH]c3ccc(Cl)cc3c2ncn1Cc1cccnc1 the inhibition was -8.15% (inactive). For CCc1ccc(NC(=O)CSc2nnc(-c3cnccn3)n2Cc2ccco2)cc1, the inhibition was -5.3% (inactive). For COC(=O)c1cccnc1-n1c(=O)c2cccnc2n(CC(=O)Nc2ccc(C)c(F)c2)c1=O, the inhibition was -12.4% (inactive). With O=C(COc1ccccc1)Nc1cnc(-c2cccc(Cl)c2)nc1 the inhibition was 0.526% (inactive). For CN(C)CCCNC(=O)/C=C/c1ccc(OCc2c(F)cccc2Cl)cc1, the inhibition was 34.5% (active). With CNc1cccc(C2CN(C(=O)c3cnn4cccnc34)CCO2)n1 (configuration not stated) the inhibition was -3.02% (inactive). In the case of CCC(Cc1ccccc1)NS(=O)(=O)c1ccc2c(c1)NC(=O)CS2 (configuration not stated), the inhibition is reported as 37.3% (active). COCCN1C[C@@]23CN(C(=O)NCc4ccccc4)C[C@@H](C[C@@H]2S1(=O)=O)O3 was tested, and the inhibition was 5.8% (inactive).
